Records with an inconclusive call do not appear. The source made the active and inactive calls. The calls were made as follows, unless noted: active = hit-call score of the fitted dose curve at least 0.9, where 1 is the maximum; inactive = score below 0.9.

Assay [1] in a line: CCTE_Shafer_MEA_acute_cross_correlation_HWHM: CCTE's Neural Acute Assay for Cross Correlation at Half Width at Half Maximum, Shafer Lab (AID 2284026).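 Also: spontaneous network firing of rat primary cortical neurons on multiwell microelectrode arrays; percent change per well from pre-dose baseline in spike cross-correlogram half width; hits are a decrease in cross-correlogram half width relative to DMSO.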 Put shortly:
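Rat cortical neuron cultures on microelectrode arrays were equilibrated 20 min at 37 C, recorded 40 min at baseline, then 40 min after compound addition (0.03-40 uM, ≥3 wells). Spikes were detected at 8x rms noise after 300-5000 Hz band-pass filtering.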

Assay [2] can be described thus: CCTE_Shafer_MEA_acute_synchrony_index: CCTE's Neural Acute Assay for Synchrony, Shafer Lab (AID 2284027).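 Also: network synchrony index of spontaneous spiking in primary rat cortical neurons on MEAs; fitted for loss of signal so actives lower synchrony relative to DMSO.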 Put shortly:
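The synchrony index is taken as percent change per well between a 40 min baseline and a 40 min recording with compound (0.03–40 uM), at 37C. Rat cortical cultures on multiwell MEAs at DIV 13 or 15, spike threshold 8× rms noise.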

Assay [3] can be described thus: CCTE_Shafer_MEA_dev_firing_rate_mean: CCTE's Neural Network Formation Assay for Mean Firing Rate, Shafer Lab (AID 2284031). Put shortly:
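Spike frequency (spikes/recording length, averaged over active electrodes) was recorded on days 5, 7, 9 and 12 and collapsed to AUC; rat cortical cultures received compound continuously over 12 days of network development.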

The nature of assay [4]: CCTE_Shafer_MEA_dev_per_burst_spike_percent: CCTE's Neural Network Formation Assay for Percent of Spikes in a Burst, Shafer Lab (AID 2284032).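 Also: fitted as a decrease in burst spike percentage below DMSO baseline.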 In outline: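 Value is trapezoidal AUC over recordings on days 5, 7, 9 and 12 of the well-mean fraction of spikes falling in single-electrode bursts; rat cortical cultures exposed continuously from plating, treatment renewed DIV 5 and 9, fitted downward against DMSO.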

Assay [5] in a line: CCTE_Shafer_MEA_dev_active_electrodes_number: CCTE's Neural Network Formation Assay for Number of Active Electrodes, Shafer Lab (AID 2284040; active = hit-call score of the fitted dose curve at least 0.9, where 1 is the maximum;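 also: potency for loss of active electrodes versus DMSO so lower counts are hits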). Put shortly: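 Counts electrodes per well firing at least 5 spikes/min, recorded on days 5, 7, 9 and 12 in rat cortical cultures dosed continuously from plating (treatment refreshed DIV 5, 9). Value is the area under the curve over recordings, fitted downward relative to DMSO.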

The nature of assay [6]: CCTE_Shafer_MEA_dev_bursting_electrodes_number: CCTE's Neural Network Formation Assay for Number of Bursting Electrodes, Shafer Lab (AID 2284043; active = hit-call score of the fitted dose curve at least 0.9, where 1 is the maximum;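 also: potency is for loss of bursting electrodes relative to DMSO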). Put shortly:
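Number of electrodes reaching ≥1 burst every 2 min was recorded at DIV 5, 7, 9 and 12 and collapsed as trapezoidal area under the curve. Cultures were rat cortical neurons on MEA plates, dosed continuously from plating with medium and treatment refreshed on DIV 5 and 9.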

Assay [7] can be described thus: CCTE_Shafer_MEA_dev_per_burst_interspike_interval: CCTE's Neural Network Formation Assay for Burst Interspike Interval, Shafer Lab (AID 2284044).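 Also: potency for a decrease of within-burst interspike interval below DMSO level.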 In outline:
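Neurons from rat cortex plated onto PEI-coated MEA wells with laminin […] at 1.5 x 10^5 cells/well, then treated from day 0. Media and compound fully replaced on DIV 5 and 9. Extracellular spontaneous firing recorded four times; interspike interval per burst summarised as AUC.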

Assay [8] can be described thus: CCTE_Shafer_MEA_dev_burst_duration_mean: CCTE's Neural Network Formation Assay for Mean Burst Duration, Shafer Lab (AID 2284045). Put shortly: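 Mean single-electrode burst duration (first to last spike), averaged over bursting electrodes per well, then integrated as area-under-curve across recordings at days 5, 7, 9 and 12. Rat cortical cultures on MEAs, compound present from plating, refreshed at feeds.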

A short description of assay [9]: CCTE_Shafer_MEA_dev_interburst_interval_mean: CCTE's Neural Network Formation Assay for Mean Interburst Interval, Shafer Lab (AID 2284046).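 Also: well-mean interburst interval of bursting electrodes as AUC over four recording days; curve fitted for decrease in interburst interval relative to DMSO.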 Put shortly:
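Recordings on days 5, 7, 9 and 12 give well-mean interburst interval across actively bursting electrodes, summarized as area under the curve. Cultures: rat cortical neurons, continuous exposure from day 0, compound renewed at feeds; decrease analyzed versus DMSO.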

Assay [10] can be described thus: CCTE_Shafer_MEA_dev_network_spike_number: CCTE's Neural Network Formation Assay for Number of Network Spikes, Shafer Lab (AID 2284048).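 Also: synchronized bursts across electrodes counted on days 5 7 9 12 and integrated as AUC.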 In outline:
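Number of network spikes (coordinated firing across electrodes) recorded on days 5, 7, 9 and 12 and summarised as area under the curve. Rat cortical cultures on MEA, continuous compound exposure with full medium/treatment exchange at DIV 5 and 9.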

Assay [11] can be described thus: CCTE_Shafer_MEA_dev_network_spike_peak: CCTE's Neural Network Formation Assay for Mean Number of Electrodes in Network Spike, Shafer Lab (AID 2284049).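 Also: fitted for loss of signal meaning fewer electrodes in network spikes than DMSO.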 Put shortly: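 Rat cortical primary culture, 1.5 x 10^5 cells/well, 48-well MEA (16 electrodes/well). Dosing day 0 through DIV 12, full media/compound exchange DIV 5, 9. AxIS adaptive spike detection; AUC over days 5/7/9/12; loss-of-signal vs DMSO.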

A short description of assay [12]: CCTE_Shafer_MEA_dev_spike_duration_mean: CCTE's Neural Network Formation Assay for Mean Spike Duration, Shafer Lab (AID 2284051).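 Also: potency for a decrease in mean network spike duration versus DMSO.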 In outline:
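Primary rat cortical neurons on 16-electrode MEA wells (PEI-coated, laminin in plating drop), exposed from plating through DIV 12 with compound renewed at DIV 5 and 9. Mean network-spike duration recorded DIV 5, 7, 9, 12; trapezoidal AUC across days, DMSO baseline.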

Assay [13] can be described thus: CCTE_Shafer_MEA_dev_per_network_spike_spike_number_mean: CCTE's Neural Network Formation Assay for Mean Number of Spikes in a Network Spike, Shafer Lab (AID 2284053). In outline:
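Primary rat cortical neurons on 48-well, 16-electrode MEA plates were exposed from plating to DIV 12, with dosing renewed on DIV 5 and 9. Spikes per network spike (0.05 s peak window) were recorded on DIV 5, 7, 9 and 12 and collapsed as trapezoidal AUC versus DMSO.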

Assay [14] is described as follows: CCTE_Shafer_MEA_dev_per_network_spike_spike_percent: CCTE's Neural Network Formation Assay for Percent of Spikes in a Network Spike, Shafer Lab (AID 2284054). Put shortly: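 Metric: fraction of spikes falling in a 0.05 s window at network-spike peaks. Recordings were made on days 5, 7, 9 and 12 and collapsed by trapezoidal AUC. Cultures were rat cortical neurons on MEA plates, dosed continuously from plating, re-dosed at media changes.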

A short description of assay [15]: CCTE_Shafer_MEA_dev_LDH: CCTE's Lactate Dehydrogenase Assay for Cytotoxicity in the Neural Network Formation Assay, Shafer Lab (AID 2284068; active = hit-call score of the fitted dose curve at least 0.9, where 1 is the maximum;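 also: exposure for twelve days from plating with re-dosing on DIV 5 and 9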). In outline: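 Primary rat cortical neurons were plated on PEI/laminin MEA plates and exposed from day 0 for twelve days, with compound renewed at DIV 5 and 9. Cytotoxicity was determined by spectrophotometric LDH assay relative to DMSO.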

A short description of assay [16]: CCTE_Shafer_MEA_dev_AB: CCTE's Alamar Blue Assay for Cytotoxicity in the Neural Network Formation Assay, Shafer Lab (AID 2284083; active = hit-call score of the fitted dose curve at least 0.9, where 1 is the maximum;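 also: twelve days of exposure from plating with re-dosing on DIV 5 and 9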). Put shortly: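 Primary rat cortical neurons on PEI-coated 48-well MEA plates, 1.5 x 10^5 cells/well in laminin drop; compound exposure from day 0 of plating for twelve days, renewed at medium changes on DIV 5 and 9. Viability read as resazurin reduction by fluorescence, relative to DMSO.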

A short description of assay [17]: CCTE_Shafer_MEA_acute_LDH: CCTE's Lactate Dehydrogenase Assay for Cytotoxicity in the Neural Acute Assay, Shafer Lab (AID 2284086; active = hit-call score of the fitted dose curve at least 0.9, where 1 is the maximum;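 also: active means LDH release rises above DMSO vehicle level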). In outline:
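LDH released during 40 min compound exposure of primary rat cortical cultures, quantified by absorbance at 490 nm in collected medium. Fitting direction positive versus DMSO vehicle.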

A word on the AC50: it is the concentration giving half of the maximal activity seen. For `O=C1CC2(CCCC2)CC(=O)N1CCCCN1CCN(c2ncccn2)CC1`, the compound was classed as inactive in assay [1], in assay [2], in assay [3], in [8], in assay [9] and in [10]. The compound was classed as inactive in [14], in assay [15] and in [17]. The AC50 is 15 µM (active) in assay [4]; 9.97 µM (active) in assay [5]; 15 µM (active) in [6]; 2.98 µM (active) in assay [7]; 15 µM (active) in assay [11]; 15 µM (active) in assay [12]. In addition, the AC50 in assay [13] is 21.6 µM (active); in assay [16], 15 µM (active).
